Compounds with a hit are over-represented: about 7.3% of the library has one in this group of screens.
VACV Venus inh = qHTS for Stage-Specific Inhibitors of Vaccinia Orthopoxvirus: Venus Reporter Primary qHTS. AID 720580, 2013. actives 0.46% (n = 330,000). Vaccinia virus Venus reporter expression, fluorescence. Potency, µM (highest dose often 36.5 µM), inactives show top-dose activity change, negative = inhibition, usual class: inhibitors; calls by dose curve; tested in A549 cells; further: potency means the concentration at half of the fitted maximal effect; nearly all actives have a fitted effect of over 30% in size
Vaccinia mCherry = qHTS for Stage-Specific Inhibitors of Vaccinia Orthopoxvirus: mCherry Reporter Primary qHTS; Vaccinia virus mCherry reporter infection, fluorescence; Potency, µM (highest dose often 36.5 µM), inactives show at the top dose activity change, negative = inhibition, usual class: inhibitors; actives 0.63% (n = 310,000); calls by dose curve; tested in A549 cells; further: potency means the concentration at half of the fitted maximal effect; nearly all actives have a fitted effect of over 35% in size
HCV inhibitor = qHTS Assay for Inhibitors of Hepatitis C Virus (HCV). Huh7.5.1 HCVcc-Cre infection, luciferase reporter, 44 h. Potency, µM (highest dose often 41.8 µM), for the others: at the top dose activity change, negative = inhibition, most hits filed as inhibitors. actives 3.4% (n = 340,000); active means well fitted inhibition curve with a large enough effect; inconclusive means small, poorly fitted or top-dose-only effect, or another doubt; inactive means no such curve, though single readings can be large or run the other way; further: potency means the concentration at half of the fitted maximal effect
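Antiviral activity was scored by luciferase reporter output from cells infected with HCVcc-Cre (~0.5 moi) in presence of compound, 44 h infection period, cells seeded 1,000/well 4 h prior.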
FMDV inh = High Throughput Screening for Foot and Mouth Disease Virus Antivirals; FMDV antiviral cell-based qHTS; Potency, µM (highest dose often 57.9 µM), for inactives: top-dose activity change, negative = inhibition, hits mostly inhibitors; actives 1.2% (n = 410,000); calls by dose curve; tested in HEK293T cells; further: read-out not given here; potency means the concentration at half of the fitted maximal effect; nearly all actives have a fitted effect of over 45% in size
HCMV antiviral = qHTS Assay for inhibitors of the human cytomegalovirus (HCMV) | HFF cells, HCMV-luciferase reporter, 72 h; stronger effect = lower value | activity change, negative = inhibition, % at 57.5 µM | actives 4.5% (n = 410,000) | AID 1259415, 2018; in the data active means activity change below about -60%; inconclusive means no clear call, values can overlap the other calls; inactive means above about -39%
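Human foreskin fibroblasts infected with luciferase-reporter HCMV at MOI 1 PFU/cell, compounds at two doses. Luciferase measured 72 h post infection; normalized to buffer-only basal and Salinomycin (10uM) controls.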
* marks the source's active call; other numbers are inactive results. On the % scale 0 is the no-effect control and ±100 the full control effect.

COc1ccc2cc(C[C@@H]3CC[C@@H](CO)O3)ccc2c1 was read as VACV Venus inh -5%, Vaccinia mCherry inactive, HCV inhibitor 2%, FMDV inh 28% and HCMV antiviral 43.
O=C(Nc1nc2ccc(Cl)cc2s1)c1ccc(N2CCCCC2)c([N+](=O)[O-])c1 was read as VACV Venus inh -8%, Vaccinia mCherry inactive, HCV inhibitor -2%, FMDV inh inconclusive and HCMV antiviral -67*.
`COc1ccc(OC)c(CNC(=O)c2ccc3nc(C(C)C)oc3c2)c1` gave VACV Venus inh -10%, Vaccinia mCherry -4%, FMDV inh 10% and HCMV antiviral 14.
Screening CCn1cc(C2=NC(C)CO2)c2ccccc21 (configuration not stated) returned HCV inhibitor inconclusive, FMDV inh 17% and HCMV antiviral 14.
For Cc1ccccc1CN1C[C@@H]2C[C@@H](c3cnc(N4CCOCC4)s3)N3CCC[C@@]23C1=O the results were VACV Venus inh -9%, Vaccinia mCherry inactive, HCV inhibitor inconclusive, FMDV inh -11% and HCMV antiviral -76*.
CN(C)c1ccc(C(=S)Nc2ccccc2)cc1 was read as VACV Venus inh -28%, Vaccinia mCherry inconclusive, HCV inhibitor 5%, FMDV inh 12% and HCMV antiviral -65*.
`COc1cccc(OCc2nc3ncc(Br)cc3[nH]2)c1` gave VACV Venus inh -20%, Vaccinia mCherry -28%, HCV inhibitor inconclusive, FMDV inh 42% and HCMV antiviral 22.
Screening COc1ccc(-c2csc(C(C)(O)c3cccc(OC)c3)n2)cc1 (configuration not stated) returned VACV Venus inh -28%, Vaccinia mCherry inconclusive, FMDV inh inconclusive and HCMV antiviral -65*.
`CCCOc1cccc(-c2cc(C(=O)N/N=C/c3ccccn3)c3ccccc3n2)c1` gave VACV Venus inh -7%, Vaccinia mCherry inconclusive, HCV inhibitor inconclusive, FMDV inh -25% and HCMV antiviral -113*.
For Cc1n[nH]c(C)c1S(=O)(=O)N(CC(=O)Nc1ccc(C(F)(F)F)cc1)c1ccc(C(C)C)cc1 the results were VACV Venus inh inconclusive, Vaccinia mCherry inconclusive, FMDV inh -27% and HCMV antiviral -96*.
Screening CN1C(=O)/C(=C/c2cccc(Cl)c2)Sc2ccc(C(=O)NCc3cccnc3)cc21 returned HCV inhibitor 10µM*, FMDV inh 0% and HCMV antiviral -14.
Cc1csc(NC(=O)CSc2ncnc3c2cnn3-c2ccccc2Cl)n1 was read as VACV Venus inh inconclusive, Vaccinia mCherry inconclusive, HCV inhibitor 18µM* and FMDV inh 14µM*.
`O=C(CN1CCC(n2nnc3cc(F)ccc32)CC1)NC1CC1` gave HCV inhibitor 12%, FMDV inh 13% and HCMV antiviral 44.
For COc1ccccc1-c1noc(CCCC(=O)NC2CCCC2)n1 the results were VACV Venus inh 7%, Vaccinia mCherry -5%, HCV inhibitor -4%, FMDV inh -8% and HCMV antiviral -25.
For COc1ccc(NC(=O)COC(=O)c2c(C)noc2C)cc1Cl the results were VACV Venus inh -10%, Vaccinia mCherry inactive, FMDV inh -1% and HCMV antiviral inconclusive.
`Cc1ccc(S(=O)(=O)ON2C(=O)c3ccccc3C2=O)c(C)c1` gave VACV Venus inh 0%, Vaccinia mCherry -9%, HCV inhibitor 9%, FMDV inh inconclusive and HCMV antiviral -71*.
Screening COc1ccc(NC(=O)N2CCCC3(CCN(C(=O)c4cccc(F)c4)CC3)C2)cc1 returned FMDV inh -11%.
For Oc1ccc(/C=C/c2ccnc3ccccc23)cc1 the results were VACV Venus inh -29%, Vaccinia mCherry inconclusive, HCV inhibitor 8.9µM*, FMDV inh 42% and HCMV antiviral -61*.
